# Results as given in the supplement of paper PMC8728848.
# This excerpt belongs to a sample that is enriched for the strongest signals.
# Assays:
# Assay in all cases: glycan array binding signal (z-score within array); higher = stronger binding
# Conditions in all cases: glycan notation: IUPAC condensed, linker removed
# Gal(a1-3)GalNAc = molecular target: Gal(a1-3)GalNAc
# Procedure, shortened: (§1)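 The binding signal is a Z-score computed within each array and averaged over linkers. Arrays of the same protein sequence at different concentrations or buffers were also averaged together. Data originate from 3228 arrays in the Consortium for Functional Glycomics database, kept only where the protein sequence was available.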
# Gal(a1-4)Gal(b1-4)Glc = molecular target: Gal(a1-4)Gal(b1-4)Glc
# Procedure, shortened: as §1
# [1] = molecular target: Gal(b1-3)GalNAc(b1-4)Gal(b1-4)Glc
# Procedure, shortened: as §1
# [2] = molecular target: Gal(b1-4)GalNAc(a1-3)[Fuc(a1-2)]Gal(b1-4)GlcNAc
# Procedure, shortened: as §1
# [3] = molecular target: Gal(b1-4)GlcNAc(b1-3)[Gal(b1-4)GlcNAc(b1-6)]GalNAc
# Procedure, shortened: as §1
# [4] = molecular target: Gal3S(b1-3)[Fuc(a1-4)]GlcNAc
# Procedure, shortened: as §1
# Gal6S(b1-4)Glc6S = molecular target: Gal6S(b1-4)Glc6S
# Procedure, shortened: as §1
# Glc(a1-4)Glc = molecular target: Glc(a1-4)Glc
# Procedure, shortened: as §1
# [5] = molecular target: GlcNAc(b1-2)Gal(b1-3)GalNAc
# Procedure, shortened: as §1
# [6] = molecular target: Neu5Ac(a2-3)[GalNAc(b1-4)]Gal(b1-4)Glc
# Procedure, shortened: as §1
# [7] = molecular target: Neu5Ac(a2-6)Gal(b1-4)GlcNAc(b1-3)Gal(b1-4)[Fuc(a1-3)]GlcNAc(b1-3)Gal(b1-4)[Fuc(a1-3)]GlcNAc
# Procedure, shortened: as §1
# [8] = molecular target: Neu5Ac(a2-8)Neu5Ac(a2-8)Neu5Ac(a2-3)Gal(b1-4)Glc
# Procedure, shortened: as §1
# [9] = molecular target: Neu5Gc(a2-3)Gal(b1-3)GlcNAc
# Procedure, shortened: as §1
# [10] = molecular target: Neu5Gc(a2-3)Gal(b1-4)[Fuc(a1-3)]GlcNAc
# Procedure, shortened: as §1
# [11] = molecular target: Glc(b1-2)Glc(b1-2)Glc(b1-2)Glc(b1-2)Glc(b1-2)Glc(b1-2)Glc(b1-2)Glc(b1-2)Glc
# Procedure, shortened: as §1
# [12] = molecular target: Glc(b1-3)Glc(b1-3)Glc(b1-3)Glc(b1-3)Glc(b1-3)Glc(b1-3)Glc(b1-3)Glc(b1-3)Glc(b1-3)Glc(b1-3)Glc(b1-3)Glc(b1-3)Glc
# Procedure, shortened: as §1
# [13] = molecular target: Gal(b1-3)[GlcNAc(b1-6)]GalNAc
# Procedure, shortened: as §1
# [14] = molecular target: Gal(b1-4)GlcNAc(b1-3)Gal(b1-4)GlcNAc(b1-3)Gal(b1-4)GlcNAc
# Procedure, shortened: as §1
# Gal3S(b1-4)Glc = molecular target: Gal3S(b1-4)Glc
# Procedure, shortened: as §1
# Gal6S(b1-4)Glc = molecular target: Gal6S(b1-4)Glc
# Procedure, shortened: as §1
# Glc(b1-6)Glc = molecular target: Glc(b1-6)Glc
# Procedure, shortened: as §1
# Man(a1-2)Man(a1-3)Man = molecular target: Man(a1-2)Man(a1-3)Man
# Procedure, shortened: as §1
# [15] = molecular target: Man(a1-2)Man(a1-3)[Man(a1-2)Man(a1-6)]Man
# Procedure, shortened: as §1
# [16] = molecular target: Neu5Ac(a2-3)Gal(b1-3)[Neu5Ac(a2-3)Gal(b1-4)]GlcNAc
# Procedure, shortened: as §1
# [17] = molecular target: Neu5Ac(a2-3)[GalNAc(b1-4)]Gal(b1-4)GlcNAc
# Procedure, shortened: as §1
# [18] = molecular target: Neu5Ac(a2-3)[Neu5Ac(a2-6)]GalNAc
# Procedure, shortened: as §1
# [19] = molecular target: Glc(a1-3)Glc(a1-3)Glc(a1-3)Glc
# Procedure, shortened: as §1
# [20] = molecular target: Glc(a1-4)Glc(a1-4)Glc(a1-4)Glc(a1-4)Glc(a1-4)Glc(a1-4)Glc(a1-4)Glc(a1-4)Glc(a1-4)Glc
# Procedure, shortened: as §1
# [21] = molecular target: Glc(b1-3)Glc(b1-3)Glc(b1-3)Glc(b1-3)Glc(b1-3)Glc
# Procedure, shortened: as §1
# [22] = molecular target: Glc(b1-3)Glc(b1-3)Glc(b1-3)Glc(b1-3)Glc(b1-3)Glc(b1-3)Glc(b1-3)Glc(b1-3)Glc(b1-3)Glc(b1-3)Glc
# Procedure, shortened: as §1
# [23] = molecular target: Glc(b1-3)Glc(b1-3)Glc(b1-3)Glc(b1-3)Glc(b1-3)Glc(b1-3)Glc(b1-3)Glc(b1-3)Glc(b1-3)Glc(b1-3)Glc(b1-3)Glc
# Procedure, shortened: as §1
# [24] = molecular target: Glc(b1-4)Glc(b1-4)Glc(b1-4)Glc(b1-4)Glc(b1-4)Glc(b1-4)Glc
# Procedure, shortened: as §1
binder,measurement,setting,value
"IRp60B (Homo sapiens), Q9UGN4-3 (protein) MWLPWALLLLWVPAGDHSELSQNPKQAATQSELHYANLELLMWPLQEKPAPPREVEVEYSTVASPREELHYASVVFDSNTNRIAAQRPREEEPDSDYSVIRKT",glycan array binding signal (z-score),Gal(a1-3)GalNAc,0.074
same,glycan array binding signal (z-score),Gal(a1-4)Gal(b1-4)Glc,5.38
same,glycan array binding signal (z-score),[1],2.68
same,glycan array binding signal (z-score),[2],-0.378
same,glycan array binding signal (z-score),[3],4.42
same,glycan array binding signal (z-score),[4],4.5
same,glycan array binding signal (z-score),Gal6S(b1-4)Glc6S,-0.421
same,glycan array binding signal (z-score),Glc(a1-4)Glc,-0.26
same,glycan array binding signal (z-score),[5],-0.44
same,glycan array binding signal (z-score),[6],-0.323
same,glycan array binding signal (z-score),[7],1.2
same,glycan array binding signal (z-score),[8],1.18
same,glycan array binding signal (z-score),[9],-0.475
same,glycan array binding signal (z-score),[10],-0.107
"DC-SIGNR (Homo sapiens), Q9H2X3 (protein) QVSKVPSSLSQEQSEQDAIYQNLTQLKAAVGELSEKSKLQEIYQELTQLKAAVGELPEKSKLQEIYQELTRLKAAVGELPEKSKLQEIYQELTRLKAAVGELPEKSKLQEIYQELTRLKAAVGELPEKSKLQEIYQELTELKAAVGELPEKSKLQEIYQELTQLKAAVGELPDQSKQQQIYQELTDLKTAFERLCRHCPKDWTFFQGNCYFMSNSQRNWHDSVTACQEVRAQLVVIKTAEEQNFLQLQTSRSNRFSWMGLSDLNQEGTWQWVDGSPLSPSFQRYWNSGEPNNSGNEDCAEFSGSGWNDNRCDVDNYWICKKPAACFRDE",glycan array binding signal (z-score),[11],1.64
same,glycan array binding signal (z-score),[12],-0.981
"Hip/Pap (Homo sapiens), Q06141 (protein) MLPPMALPSVSWMLLSCLMLLSQVQGEEPQRELPSARIRCPKGSKAYGSHCYALFLSPKSWTDADLACQKRPSGNLVSVLSGAEGSFVSSLVKSIGNSYSYVWIGLHDPTQGTEPNGEGWEWSSSDVMNYFAWERNPSTISSPGHCASLSRSTAFLRWKDYNCNVRLPYVCKFTD",glycan array binding signal (z-score),[13],-0.159
same,glycan array binding signal (z-score),[14],-0.173
same,glycan array binding signal (z-score),Gal3S(b1-4)Glc,0.278
same,glycan array binding signal (z-score),Gal6S(b1-4)Glc,-0.162
same,glycan array binding signal (z-score),Glc(a1-4)Glc,0.806
same,glycan array binding signal (z-score),Glc(b1-6)Glc,0.091
same,glycan array binding signal (z-score),[5],-0.099
same,glycan array binding signal (z-score),Man(a1-2)Man(a1-3)Man,-0.027
same,glycan array binding signal (z-score),[15],0.58
same,glycan array binding signal (z-score),[16],0.71
same,glycan array binding signal (z-score),[17],-0.173
same,glycan array binding signal (z-score),[18],-0.168
"Lam16A (Thermotoga maritima), Q9WXN1 (protein) EQINNGTFDEPIVNDQANNPDEWFIWQAGDYGISGARVSDYGVRDGYAYITIADPGTDTWHIQFNQWIGLYRGKTYTISFKAKADTPRPINVKILQNHDPWTNYFAQTVNLTADWQTFTFTYTHPDDADEVVQISFELGEGTATTIYFDDVTVSPQ",glycan array binding signal (z-score),[19],-0.373
same,glycan array binding signal (z-score),[20],-0.363
same,glycan array binding signal (z-score),[21],1.79
same,glycan array binding signal (z-score),[22],3.64
same,glycan array binding signal (z-score),[23],4.46
same,glycan array binding signal (z-score),[12],4.88
same,glycan array binding signal (z-score),[24],-0.373
